Composite z-score data for 29 molecules are collected here from PubChem BioAssay.

The nature of one experiment: binders from COS7 lysate, DM2A8 probe, primary screen, torsin A project, cell lysate, small-molecule microarray, fluorescence 635/667 (AID 1065). To be noted: higher = more signal, COS7 lysate expressing mutant human TOR1A.
For `COc1ccc([Si](C)(C)[C@H]2[C@H](CCO)O[C@@]3(C(=O)N(C)c4c(Br)cc(C)cc43)[C@@H]2C)cc1`, the composite z-score worked out at 0.325.
`C[C@@]1([C@@H](NC(=O)c2ccccc2)c2ccc(-c3ccccc3)cc2)C[C@H]1C1CCCCC1`: the composite z-score was -0.671.
Still for that read-out and setting: the same measure for `O=C1NC(=O)C2C1C=CC(C(O)C(c1ccccc1)c1ccccc1)N2Nc1ccc(Cl)cc1Cl` (centres undefined): -0.471; for `COCCOC(=O)N1C(=O)[C@@]2(c3cc(C#Cc4ccc(OC)cc4)ccc31)[C@H](C(N)=O)[C@H]1C(=O)O[C@H](c3ccccc3)[C@H](c3ccccc3)N1[C@@H]2c1ccccc1OCCO`: 2.16.
Molecule `C#CCN(Cc1ccccc1Br)C(/C=C/c1ccccc1)CO` (centres undefined) displayed a composite z-score of 0.0837.
The same measure, in the same setting: the figure for `CCCN1C(=O)[C@]2(CCS(=O)(=O)c3ccccc3)N=C(c3ccc(OCCCO)cc3)O[C@@H]2c2ccccc21` is -0.212; for `COCCOC(=O)N1C(=O)[C@@]2(c3cc(C#CCCO)ccc31)[C@H](C(=O)Nc1nc3ccccc3s1)[C@H]1C(=O)O[C@H](c3ccccc3)[C@H](c3ccccc3)N1[C@@H]2c1ccc(OCCO)cc1` it is 0.787; for `CCCCC(=C=CC[C@@H](O)c1ccccc1OCCO)CCO` it is 0.163.

The nature of the next experiment: binders of probe aFGF2 on microarray, primary screen, stem cell growth factor project, biochemical, small-molecule microarray, fluorescence 635/667 (AID 1067).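 Note: measures binding of biotinylated aFGF2 protein to printed compounds on slides; z-score merges feature fluorescence and signal-to-noise across triplicate slides.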 To be noted: higher = more signal.
Molecule `O=C1O[C@H](c2ccccc2)[C@H](c2ccccc2)N2[C@H]1[C@@H](C(=O)Nc1nc3ccccc3s1)[C@]1(C(=O)Nc3ccc(C#CCCO)cc31)[C@H]2c1ccc(OCCO)cc1` had a composite z-score of 0.0401.
As to `O=C1OCCC/C=C\[C@H]2OC34C=CCN(Cc5ccccc5)C(=O)[C@H]3N(CCCCCCO)C(=O)[C@@H]4C12` (some centres undefined), the composite z-score is -0.0956.
On the same count and under the same terms, the figure for `C=CC[C@]1(C(=O)N2CCCCC2)N=C(c2ccc(OCCCO)cc2)O[C@H]1c1ccccc1` is 0.0472; for `COc1ccc(C(=O)O[C@H]2CC[C@]3(C)C4=C(CCC3C2(C)C)[C@]2(C)CC[C@H]([C@H](C)CCCC(C)C)[C@@]2(C)CC4)cc1` (some centres undefined) it is -0.128; for `C[C@]1(C(=O)NC2CC2)c2ccccc2C(=O)N(Cc2cc(C(F)(F)F)cc(C(F)(F)F)c2)[C@H]1c1ccc(CO)cc1` it is 0.0458.
Same read-out and setting: the same measure for `NCCCCCNC(=O)[C@@H]1C[C@@H]2C(=O)NCC(=O)N2[C@@H]1c1ccc(O)cc1`: -0.129.
On the same count and under the same terms, the figure for `[N-]=[N+]=Nc1ccccc1C[C@@]1(C(=O)NCCN2CCOCC2)N=C(c2ccc(OCCCO)cc2)O[C@@H]1c1ccccc1` is 0.146; for `Cc1ccc(S[C@]2(C(=O)NC3CC3)CC(=O)N(C3Cc4ccccc4C3)[C@@H]2c2ccc(CO)cc2)cc1` it is 0.11.
The molecule `C=C(/C(=C/C[C@@H](OC(C)=O)c1ccc(OCCO)cc1)c1cnc2ccccc2c1)C(C)C` displayed a composite z-score of -0.073.
On to `CC1(C)[C@@H]2CC(C(O)C3C=CC4C(=O)N(c5ccccc5)C(=O)C4N3Nc3ccccc3)=C[C@H]1C2` (some centres undefined), for which the composite z-score amounted to 0.062.
In turn, `COC(=O)[C@@]1(Cc2ccc(F)cc2)[C@H]2c3cc(C(=O)N4CCCC4)n(Cc4cc(C)n(C)n4)c3C[C@H]2CN1C(=O)c1ccccc1` yielded a composite z-score of 0.188.
On the same count and under the same terms, the same measure for `CC1CC/C=C\[C@H]2OC34C=CCN(c5ccc(Cl)cc5)C(=O)[C@H]3N(CCO)C(=O)[C@]4(C)C2C(=O)O1` (some centres undefined): -0.12.
In turn, `O=C1O[C@H](c2ccccc2)[C@H](c2ccccc2)N2[C@H]1[C@@H](C(=O)O)[C@]1(C(=O)Nc3ccc(C#CCCO)cc31)[C@H]2c1ccc(O)cc1` gave a composite z-score of 0.0248.
Same read-out and setting: the same measure for `COc1cc2c(cc1O)C=[N+](Cc1cccc(OC(F)(F)F)c1)CC2`: -0.106; for `COC(=O)c1c(CC[C@@H](CO)NC(=O)N[C@H](Cn2cc(Cc3ccccc3)nn2)C(C)C)oc(C(C)=O)c1C(=O)OC`: -0.119; for `O=C1O[C@H](c2ccccc2)[C@H](c2ccccc2)N2[C@H]1[C@@H](C(=O)N1CCN(c3ncccn3)CC1)[C@]1(C(=O)Nc3ccc(C#CC4=CCCCC4)cc31)[C@H]2c1ccc(O)cc1`: -0.0523.
As to `CN(C)CCCNC(=O)[C@@]1(c2ccc([N+](=O)[O-])cc2)CC(=O)N(C2CCCCC2)[C@@H]1c1ccc(CO)cc1`, the composite z-score is -0.0717.
Still for that read-out and setting: the figure for `COc1ccc(C#Cc2ccc3c(c2)[C@]2(C(=O)N3)[C@H](c3ccccc3OCCO)N3[C@H](c4ccccc4)[C@H](c4ccccc4)OC(=O)[C@H]3[C@@H]2C(=O)O)cc1` is 0.0406.
The molecule `COc1ccc([C@H]2OC[C@@H]3CC4(CC=CC4)C(=O)N32)cc1` displayed a composite z-score of -0.129.
On the same count and under the same terms, the same measure for `COc1ccc(C(O)C2C=CC3C(=O)NC(=O)C3N2Nc2ccccn2)c2ccccc12` (centres undefined): 0.0467; for `Cc1ccc(S[C@]2(C(=O)NC(C)C)CC(=O)N(Cc3ccccc3Cl)[C@@H]2c2ccc(CO)cc2I)cc1`: -0.223.
